Assay results: PubChem BioAssay (EPA / NIEHS)
Some structures have more than one record in an assay (separate samples or runs), and their calls can disagree. Active and inactive are the calls of the source. Rule for the calls: active = hit-call score of the fitted dose curve at least 0.9, where 1 is the maximum; inactive = score below 0.9.

Test: ATG_TA_CIS: Attagene CIS-FACTORIAL HepG2 Assay for human TA Basal Promoter (AID 2282964)
Settings: HepG2 Attagene CIS-factorial TA basal promoter reporter; actives raise or lower the signal
Method: ATG_CIS is a cell-based, multiplexed-readout assay that uses HepG2, a human liver cell line, with measurements taken at 24 hours after chemical dosing in a 24-well plate.ATG_TA_CIS is one of 52 assay component(s) measured or calculated from the ATG_CIS assay. It is designed to make measurements of mRNA induction, a form of inducible reporter, as detected with fluorescence intensity signals by Reverse transcription polymerase chain reaction (RT-PCR) and Capillary electrophoresis technology.Data from the assay component ATG_TA_CIS was analyzed into 1 assay endpoint. This assay endpoint, ATG_TA_CIS, was analyzed with bidirectional fitting relative to DMSO as the negative control and baseline of activity. Using a type of inducible reporter, measures of mRNA for gain or loss-of-signal activity can be used to understand the background control at the transcription factor-level as they relate to the gene . Furthermore, this assay endpoint can be referred to as a secondary readout, because this assay has produced multiple assay endpoints where this one serves a background control function. To generalize the intended target to other relatable targets, this assay endpoint is annotated to the background measurement intended target family, where the subfamily is internal marker.
Human liver HepG2 cells are transiently transfected with multiple reporter transcription units (MRTUs) in 6-well plates using FuGene 6 reagent (Roche; 3 ml FuGene/1 mg DNA). The MRTU constructs are regulated by a cis-regulating element (promoter). […] A major difference between the CIS and TRANS system is that in CIS activities of endogenous TFs are measured, whereas the TRANS assay evaluates changes in activities of exogenous, chimeric NR-Gal4 proteins. […] At the end of 24 hour incubation, total RNA was isolated using TriZol reagent (Invitrogen). The isolated RNA is then reverse-transcribed using oligo(dT) primer and Mo-MLV reverse transcriptase (Invitrogen) with DNAse I (Ambion) treatment for 30 min. The one-tenth of the produced cDNA was amplified by PCR using Taq DNA polymerase (Invitrogen) and two reporter sequence-specific primers. The PCR products were fluorescently labeled by primer extension with 6-arboxyfluorescein (6-FAM) 5'-labeled reporter sequence-specific primer (2 min at 95 C, 20 s at 68 C and 10 min at 72 C) and these products were digested with 5U of HpaI (New England Biolabs) for 2h at 37 C. The fragments were purified using Qiaquick PCR columns (Qiagen), analyzed on an ABI 3130xL genetic analyzer (Applied Biosystems) with peak positions identified by using a set of X-rhodamine (ROX)-labeled MapMarker1000 molecular weight standards (BioVentures). The raw capillary electrophoresis data was processed using Attagraph software (Attagene).

| Structure (SMILES) | outcome | AC50 |
| --- | --- | --- |
| CNC(=O)CSP(=O)(OC)OC | inactive |  |
| CN(C1CCCCC1)C1CCCCC1 | inactive |  |
| CC(c1ccc(O)cc1)c1ccc(O)cc1 | inactive |  |
| C=CCN=C=S | inactive |  |
| CCC[CH2][Sn]([CH2]CCC)([CH2]CCC)[CH2]CCC |  | 17.1 µM (active) |
| Clc1cc(C(Cl)(Cl)Cl)cnc1Cl | inactive |  |
| O=c1[nH]c(=O)n(Cl)c(=O)n1Cl | inactive |  |
| ClCc1ccccc1CCl | inactive |  |
| O=c1nc(O)n(Cl)c(=O)n1Cl | inactive |  |
| Cc1cccc(OP(=O)(Oc2cccc(C)c2)Oc2cccc(C)c2)c1 | inactive |  |
| C#CCO | inactive |  |
| O=[N+]([O-])c1c2ccccc2cc2ccccc12 | inactive |  |
| COCC(=O)N(c1c(C)cccc1C)[C@H](C)C(=O)OC | inactive |  |
| CNC(=O)O/N=C/C(C)(C)S(C)(=O)=O | inactive |  |
| O=[N+]([O-])c1ccc(Cl)c([N+](=O)[O-])c1 | inactive |  |
| O=[N+]([O-])c1ccc(Nc2ccccc2)cc1 | inactive |  |
| CC[N+](CC)(CC)CC | inactive |  |
| CCCCN(CCCC)C(=S)[S-].CCCCN(CCCC)C(=S)[S-].[Ni+2] | inactive |  |
| OCC(c1ccc(Cl)cc1)c1ccc(Cl)cc1 |  | 60.7 µM (active) |
| C#CCOC(=O)/C=C(C)/C=C/CC(C)CCCC(C)C (stereo not given) | inactive |  |

| Structure (SMILES) | outcome | AC50 |
| --- | --- | --- |
| NC(=O)c1ccc(N)nc1 | inactive |  |
| CCOP(=S)(OCC)SCSc1cc(Cl)ccc1Cl | inactive |  |
| CC1(C)[C@H](/C=C2\CCSC2=O)[C@@H]1C(=O)OCc1coc(Cc2ccccc2)c1 |  | 30.5 µM (active) |
| Clc1cccc(Cl)c1 | inactive |  |
| O=c1oc2ccccc2c(O)c1C(CC(O)c1ccc(-c2ccc(Br)cc2)cc1)c1ccccc1 (stereo not given) | inactive | 13.7 µM (active) |
| OC(Cc1ccccc1Cl)(Cn1cncn1)C1(Cl)CC1 (stereo not given) | inactive |  |
| C[CH2][Hg][S]c1ccccc1C(=O)O | inactive |  |
| CCCCOC(C)=O | inactive |  |
| CCCCC(CC)COC(=O)Cl (stereo not given) | inactive |  |
| c1csc(-c2ccc(-c3cccs3)s2)c1 |  | 4.42 µM (active) |
| C#C[C@]1(O)CC[C@H]2[C@@H]3CCC4=CC(=O)CC[C@]4(C)[C@H]3CC[C@@]21C | inactive |  |
| O=C1C=CC(=O)c2ccccc21 | inactive |  |
| O=S(=O)(F)C(F)(F)C(F)(F)C(F)(F)C(F)(F)F | inactive |  |
| CCOC(=O)CC(=O)CCl | inactive |  |
| OC[P+](CO)(CO)CO | inactive |  |
| O=NN1CCCCCC1 | inactive |  |
| COc1nn(C(=O)NS(=O)(=O)c2ccccc2OC(F)(F)F)c(=O)n1C | inactive |  |
| NNCCO | inactive |  |
| Cc1cc(C(F)(C(F)(F)F)C(F)(F)F)ccc1NC(=O)c1cccc(I)c1C(=O)NC(C)(C)CS(C)(=O)=O | inactive |  |
